Screening data (PubChem)
ROC1-CUL1 inh – inhibitors of human ROC1-CUL1 ubiquitin ligase activity. in vitro K48 di-Ub FRET, acceptor:donor ratio, 45 min. inhibition, % at 10 µM. hit rate 0.6% among 140,000; in the data active means inhibition above about 25%
Starred values were filed as active, the others as inactive. Many of the other results were omitted from the sample, so hits are more common in it than they were.

SMILES | ROC1-CUL1 inh
COc1cc(/C=C2/C(=O)NN(c3ccccc3)C2=O)cc(Br)c1OC(C)=O | -0.7
Cc1cccc(N2CCN(S(=O)(=O)c3cccc(F)c3)CC2)c1C | -5.5
CCOc1cc(/C=C2\SC(=Nc3ccc(Cl)cc3)NC2=O)cc(Cl)c1OCC(=O)O | 95.8*
Cc1cc(C)cc(-n2c(C)c(C)n3c4c(=O)n(C)c(=O)n(C)c4nc23)c1 | 4.1
COc1ccc(/C=C/C(=O)N2CCC3(CC2)CC3C(=O)N(C)Cc2nonc2C)cc1 (stereo unspecified) | -6.6
O=C1/C(=C\c2cnn(-c3ccccc3)c2)CCC/C1=C/c1cnn(-c2ccccc2)c1 | 1.9
O=S(Cc1ccccc1Cl)c1nc(Cl)ns1 (stereo unspecified) | 29.7*
O=C(NC(NCCc1c[nH]c2ccccc12)(C(F)(F)F)C(F)(F)F)c1cccc(F)c1 | -9.6
c1ccc2c(c1)CC(NNC1=Nc3ccccc3Sc3ccccc3C1)=Nc1ccccc1S2 | -5.1
Nc1ccc2ccc3cccnc3c2n1 | -8.3
Nc1ccc2cccc(C(=O)O)c2n1 | 69.9*
Cc1nccn1-c1ccc(NC(=O)C2CCCN2C)cc1 (stereo unspecified) | 9.3
COc1cc(/C=C2\C(=O)NN(c3ccccc3)C2=O)cc(Br)c1OCc1ccccc1C | 93.6*
Brc1cc(-c2ccncn2)cs1 | -3.3
O=C(/C=C/C=C/c1ccccc1)c1cc(Cl)ccc1O | -2.6
O=C1C(=Cc2ccc(O)c(Br)c2)C(=O)c2ccccc21 | -5.5
Cc1cc(/C=C2\C(=O)N(C)C(=S)N(c3ccccc3)C2=O)c(C)n1-c1cccc(C(=O)O)c1 | 27.9*
COC(=O)c1c(C)sc(-c2c(-c3cccc(Cl)c3)[nH]c3c2c(=O)[nH]c(=O)n3C)c1O | 28.3*
O=C1/C(=C\c2ccccc2)SC(=S)N1c1cccc(Cl)c1 | -0.7
COC(=O)C(NC(=O)COc1ccccc1)(Nc1cc(C)ccn1)C(F)(F)F (stereo unspecified) | -5.7
COCc1cn(CC2CCCN(C(=O)NCc3ccccc3C)C2)nn1 (stereo unspecified) | -11.9
COc1ccc(-c2nc(SCC3=Nc4ccc(C)cc4C(=O)C3)n[nH]2)cc1 | -1.8
O=C1NN(c2ccc(I)cc2)C(=O)/C1=C\c1ccccc1O | -6.5
O=C1OC(Cc2ccccn2)C(=O)C1C1=NC2CCCCC2N1 (stereo unspecified) | -3.7
CC1(C)CC(=O)C2=C(C1)N(c1cc(C(F)(F)F)ccc1Cl)C(=N)C(C#N)C2c1ccccc1Cl (stereo unspecified) | 1.5
SMILES | ROC1-CUL1 inh
COc1ccc(-c2occ(C(=O)O)c2C(=O)O)cc1 | 47.0*
COc1cccc(NC(=S)NC(=O)Cc2cccc3ccccc23)c1 | -3.0
COc1ccc2c(c1)C=Cc1ccccc1O2 | 7.8
N#C/C(=C\c1ccccc1)S(=O)(=O)c1ccccc1 | 0.2
COC(=O)c1cc(Br)cc(O)c1O | 83.1*
NN1C(=O)/C(=C/c2ccc(-c3cccc(Cl)c3)o2)SC1=S | 0.7
COC(=O)c1cc(Br)ccc1Cl | 4.1
COc1ccc(CC(=NC(=O)c2ccccc2)C(=O)Nc2ccc3ccccc3c2)cc1 | 4.5
O=C(Nc1cccc(CN2CCOCC2)c1)c1ccc(COc2ccccc2Br)cc1 | 3.5
Cc1oc(-c2ccc(C(F)(F)F)cc2)nc1CN(CCO)C(C)C | 0.5
Cc1ccc(/C=C/C(=O)O)o1 | 34.9*
CC1C(=NC(=O)Oc2ccccc2)C(=O)N(c2ccccc2)N1C (stereo unspecified) | 0.8
COC(=O)C(O)(C(Cl)C(=O)Nc1ccc(Cl)cc1Cl)C(F)(F)F (stereo unspecified) | -7.3
CCn1c(C)cn2c3c(=O)n(Cc4cccc(C)c4)c(=O)n(C)c3nc12 | 5.0
CCOC(=O)C1=C(C)N=c2s/c(=C\c3ccc(O)cc3)c(=O)n2C1c1ccc(F)cc1 (stereo unspecified) | 6.6
N#Cc1c(-c2cccs2)cc(-c2ccccc2)nc1SCC(=O)NC1CC1 | -0.9
OCC1(Cc2ccccc2)CCCN(Cc2ncc[nH]2)C1 (stereo unspecified) | -1.0
C=CCN1C(=O)S/C(=C/c2ccc(-c3cc(C(=O)O)ccc3C)o2)C1=O | 6.8
Clc1cccc(N2CCN(C3CCCN(C4CCSCC4)C3)CC2)c1 (stereo unspecified) | -6.8
COc1cc(/C=c2\sc3n(c2=O)C(c2ccccc2)C2=C(N=3)c3ccccc3CC2)cc(OC)c1O (stereo unspecified) | 4.6
Cc1ccc(CCC(=O)N2CCC(Cn3cc(CO)nn3)CC2)cc1C | 0.4
Cc1c(NS(C)(=O)=O)cccc1C(=O)NCCc1ccccc1 | 1.2
CC1(C)OC2OC(C(O)c3cc(O)c4c(c3O)C(=O)c3ccccc3C4=O)C(C)(O)C2O1 (stereo unspecified) | 64.5*
Cc1ccc(-c2[nH]nc3c2C(c2ccc(Cl)cc2)C(C#N)C(=N)O3)cc1 (stereo unspecified) | -8.6
Brc1ccc(C#Cc2ccccc2)cc1 | -2.6
SMILES | ROC1-CUL1 inh
CCOC(=O)C1=C(C)N=c2s/c(=C\c3cc(Br)c(O)c(OC)c3)c(=O)n2C1c1ccc(OC)cc1 (stereo unspecified) | 53.2*
COc1ccc(S(=O)(=O)Nc2ccc(-c3cn4ccsc4n3)cc2)cc1C | 3.7
CCSc1nnc(NC(=O)OC)s1 | -6.0
CCCc1sc2ncnc(Cl)c2c1C | -10.8
CC1=NC(=O)C(C(=O)/C=C/c2ccc3c(c2)OCO3)=C(C)C1 | -7.1
N#C/C(=C\c1ccc(F)cc1)S(=O)(=O)c1ccccc1 | 8.6
O=C1NN(c2ccccc2)C(=O)/C1=C/c1ccccc1 | 4.8
O=C(Cc1nnc(NC(=O)c2ccc(Br)cc2)s1)NNC(=O)c1ccc(Br)cc1 | -4.7
COc1ccc2ccc3c4ccccc4c(OC)cc3c2c1 | 1.1
Cc1nc2c(=O)n(C)c(=O)n(C)c2nc1Cl | 71.5*
S=C(NCCc1ccccn1)c1ccccc1 | 5.6
NN1C(=O)/C(=C\c2ccc(O)cc2)SC1=S | 6.7
Cc1ccc(C(=O)N2CCCC2C(=O)O)cc1C (stereo unspecified) | 6.0
CC(=O)N1CCc2cc(S(=O)(=O)NC(CC(C)C)C(=O)NCCc3cccc(C)c3)ccc21 (stereo unspecified) | 44.5*
N#CC1=CC2CCCCCCC2=NC1=S (stereo unspecified) | 0.1
CC1(C)CC(=O)/C(=C\c2ccccc2)C(C)(C)N1 | 25.0*
CCN=C1CC=C(Br)C=C(C(=O)/C=C/c2ccc(OC)c(OC)c2)C1=O | -5.6
CC(=O)c1cccc(CN2CCOC(Cc3cccc(F)c3)C2)c1 (stereo unspecified) | 5.5
Cc1nc(N2C(=O)C(=O)C(C(=O)c3ccccc3)C2c2ccc(Br)cc2)sc1C (stereo unspecified) | -0.4
COC(=O)c1c(C)sc(-c2c(-c3ccc4c(c3)OCCO4)[nH]c3c2c(=O)n(C)c(=O)n3C)c1O | 12.7
Cc1cc(/C=C2\C(=O)NC(=S)N(C)C2=O)c(C)n1-c1ccc(C(=O)O)cc1 | 2.5
COc1cccc(CN2CCCC3(CCN(C(=O)c4cn[nH]c4C)C3)C2=O)c1 (stereo unspecified) | -5.6
Cc1cc(C)n(CC(=O)N2CCc3onc(-c4ccc(F)c(F)c4)c3C2)n1 | 8.4
Cc1c(C(=O)O)ccc2c1N[C@@H](c1ccc(F)cc1)[C@H]1CC=C[C@@H]21 | 76.0*
COc1cc(OC)cc(N2C(=O)CSC23C(=O)Nc2ccccc23)c1 (stereo unspecified) | 1.8
COc1ccc(C(=O)Nc2ccccn2)cc1OC | -9.7
